BAZ2B inh: inhibitors of human BAZ2B bromodomain | AlphaScreen BAZ2B-H3K14Ac peptide displacement | Potency, µM (titrated, usually from 114 µM), without a hit: at the top dose activity change, negative = inhibition, hits mostly inhibitors | 360,000 compounds, 4.4% hits | AID 504333; note: potency is the fitted concentration of half-maximal effect; % is set by controls: 0 for no effect and ±100 for the full control effect; nearly all actives have a fitted effect of over 60% in size
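Protein-peptide AlphaScreen: BAZ2B 50 nM, b-H3K14Ac 50 nM, 1x PBS pH 7.4 + 0.01% Tween-20. Preincubation 30 min RT; cpd 30 min RT (top 110 uM); beads 20 min RT, light-protected.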
JMJD2A Tudor: JMJD2A Tudor domain (human) inhibition; O75164; AlphaScreen JMJD2A-Tudor / H3K4me3 peptide binding; Potency, µM (series often up to 114 µM), for the others: top-dose activity change, negative = inhibition, usual class: inhibitors; 390,000 compounds, 4.4% hits; note: potency is the fitted concentration of half-maximal effect; % is set by controls: 0 for no effect and ±100 for the full control effect; nearly all actives have a fitted effect of over 50% in size
PI5P4K alpha inh: PI5P4K alpha (human) kinase inhibition. P48426. PI5P4Kalpha enzyme, ADP-Glo luminescence, 60 min; hits give low values. max response, %. 330,000 compounds, 1.2% hits; active = max response of -50% or lower; inconclusive = between -30% and -50%; inactive = -30% or higher; note: value at the top dose of about 77 µM; % is set by controls: 0 for no effect and ±100 for the full control effect
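Human PI5P4Kalpha with substrate in 0.038 M HEPES pH 7.4, 0.28 mM EGTA, 0.1% CHAPS, 5% DMSO; reaction started with 5 microM ATP (final), 60 min at room temperature. ADP formed read by ADP-Glo luminescence.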
HP1b chromo inh: inhibitors of HP1-beta chromodomain binding to methylated histone tails; AlphaScreen HP1-beta / biotin-H3K9me3 peptide binding; Potency, µM (highest dose often 114 µM), inactives show top-dose activity change, negative = inhibition, actives largely listed as inhibitors; 390,000 compounds, 0.56% hits; AID 540317; note: potency is the fitted concentration of half-maximal effect; nearly all actives have a fitted effect of over 70% in size
Target sequence (P83916 whole entry, looked up): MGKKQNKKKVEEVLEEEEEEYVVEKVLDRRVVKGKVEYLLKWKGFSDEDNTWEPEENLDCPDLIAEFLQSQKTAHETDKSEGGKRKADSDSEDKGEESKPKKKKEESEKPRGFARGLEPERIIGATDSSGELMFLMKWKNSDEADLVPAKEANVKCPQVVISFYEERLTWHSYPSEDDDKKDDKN
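HP1-beta protein (50 nM final) preincubated 30 min at room temperature with biotinylated H3(1-18)K9me3 peptide (50 nM) in PBS pH 7.4, 0.01% Tween-20, then compound added for 30 min. AlphaScreen streptavidin donor/nickel chelate acceptor beads (10 ug/mL final), 30 min dark, luminescence read.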
G9a inh: inhibitors of human histone lysine methyltransferase G9a; Potency, µM (series often up to 102 µM), without a hit: top-dose activity, negative = inhibition, actives largely listed as inhibitors; 350,000 compounds, 8.8% hits; G9a H3K9 monomethylation, AlphaScreen, 2 h; Q96KQ7; note: potency is the fitted concentration of half-maximal effect; % is set by controls: 0 for no effect and ±100 for the full control effect; nearly all actives have a fitted effect of over 75% in size
Target sequence (Q96KQ7 913-1193 limits assumed): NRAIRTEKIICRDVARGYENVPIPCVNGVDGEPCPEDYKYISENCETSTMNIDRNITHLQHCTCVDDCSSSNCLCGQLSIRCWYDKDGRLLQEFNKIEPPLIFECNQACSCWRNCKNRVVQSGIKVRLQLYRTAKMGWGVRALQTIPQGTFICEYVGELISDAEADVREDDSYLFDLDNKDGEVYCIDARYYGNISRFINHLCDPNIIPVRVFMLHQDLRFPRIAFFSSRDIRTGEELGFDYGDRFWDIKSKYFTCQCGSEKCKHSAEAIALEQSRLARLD
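Enzyme 20 nM + cpd, 15 min RT; add b-H3K9 pep 500 nM / SAM 20 uM; 2 h RT; anti-H3K9me1 Ab 0.5 ug/mL + SA donor / anti-rabbit acceptor beads 20 ug/mL each, 10 min; AlphaScreen read.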
PLK1 PBD inh: PLK1 (human) polo-box domain binding inhibition | P53350 | Plk1 PBD binding of FITC phosphopeptide, fluorescence polarization | Potency, µM, for inactives: max response, negative = inhibition, actives largely listed as inhibitors | 360,000 compounds, 2.8% hits; note: potency is the fitted concentration of half-maximal effect; series mostly up to about 57 µM; % is set by controls: 0 for no effect and ±100 for the full control effect; nearly all actives have a fitted effect of over 65% in size
* hit, by the source's call; [ ] = another dose, or the depositor's remark. Only some compounds are listed: those with a hit (about 12% of all), similar ones and a draw of the others. Unless noted, calls come from the whole dose curve; as a rule, active = well fitted curve in the direction sought with a large enough effect; inconclusive = small, poorly fitted or top-dose-only effect, or another doubt; inactive = no such curve, though single readings can be large; an effect the other way counts as inactive or inconclusive.

What do the screens show for `O=C(CCNc1ccc(Cc2ccncc2)cc1)c1ccc([N+](=O)[O-])cc1`?
BAZ2B inh: inconclusive; JMJD2A Tudor: 22.4µM*; PI5P4K alpha inh: -24.8; HP1b chromo inh: inconclusive; G9a inh: -115.9%[59 µM]; PLK1 PBD inh: inconclusive

Results for CN1CCc2c(sc3c2c(=O)n(-c2ccccc2)c2n[nH]c(=S)n32)C1 ?
BAZ2B inh: -4.5%; JMJD2A Tudor: 39.8µM*; HP1b chromo inh: 34.1%; G9a inh: 5.01µM*; PLK1 PBD inh: -13.7%

What do the screens show for `Cn1c(=O)[nH]c(=O)c2[nH]c(N(Cc3ccccc3)Cc3ccccc3)nc21`?
BAZ2B inh: inconclusive; JMJD2A Tudor: inconclusive; PI5P4K alpha inh: 1.8; HP1b chromo inh: -19.7%; G9a inh: 50.1µM*; PLK1 PBD inh: -2.4%

Results for CCC(C(=O)NCc1ccccc1Cl)n1nc(C)c2sc3ccccc3c2c1=O (centres undefined) ?
BAZ2B inh: -5.5%; JMJD2A Tudor: -16.9%; HP1b chromo inh: 25.0%; G9a inh: 1.3%[59 µM]

Results for COc1ccc(S(=O)(=O)N2CCCCCC2)cc1NC(=O)CCNC(=O)c1ccccc1Cl ?
PI5P4K alpha inh: 2.5; PLK1 PBD inh: 7.5%

What do the screens show for `CCOC(=O)C(Nc1ccc2ccccc2c1)C(=O)OCC`?
BAZ2B inh: 50.1µM*; JMJD2A Tudor: inconclusive; PI5P4K alpha inh: -3.5; HP1b chromo inh: -35.4%; G9a inh: 2µM*; PLK1 PBD inh: -29.5%

Results for Cc1sc(N)nc1-c1ccc(Oc2ccccc2)cc1 ?
BAZ2B inh: 50.1µM*; JMJD2A Tudor: inconclusive; PI5P4K alpha inh: 4.7; HP1b chromo inh: -19.9%; G9a inh: inconclusive; PLK1 PBD inh: -9.2%

How did Cn1cccc1/C=C1\SC(=S)N(NC(=O)c2ccccc2Cl)C1=O do in these assays?
BAZ2B inh: inconclusive; JMJD2A Tudor: -12.6%; PI5P4K alpha inh: -4.1; HP1b chromo inh: 12.9%; G9a inh: -17.2%[59 µM]; PLK1 PBD inh: 37.8%

Results for Cc1ccc2nc3n(c(=O)c2c1)-c1ncccc1C(=O)NC3Cc1ccccc1 (centres undefined) ?
PI5P4K alpha inh: 0.3; PLK1 PBD inh: -15.7%

Results for O=C(O)CCCCCCCCc1cn(CCc2c[nH]c3ccccc23)nn1 ?
BAZ2B inh: -38.2%; JMJD2A Tudor: -28.4%; PI5P4K alpha inh: -19.4; HP1b chromo inh: 13.6%; G9a inh: 28.2µM*; PLK1 PBD inh: -10.9%

How did CCN1CCN(c2cc(C)c3cc(NC(=S)N4CCCC4)ccc3n2)CC1 do in these assays?
BAZ2B inh: -2.9%; JMJD2A Tudor: -17.8%; PI5P4K alpha inh: 1.1; HP1b chromo inh: 23.5%; G9a inh: inconclusive; PLK1 PBD inh: -4.0%

How did CCOc1ccc(NC(=O)Cn2ccn3nc(-c4ccc(OC)c(OC)c4)cc3c2=O)cc1 do in these assays?
BAZ2B inh: -7.6%; JMJD2A Tudor: -5.3%; HP1b chromo inh: 21.1%; G9a inh: 5.8%[59 µM]

What do the screens show for `CCc1ccc(NC(=O)C(=O)N/N=C(\C)CC(=O)Nc2ccc(OC)cc2)cc1`?
BAZ2B inh: -15.3%; JMJD2A Tudor: -13.6%; PI5P4K alpha inh: -1.8; HP1b chromo inh: 34.0%; G9a inh: inconclusive; PLK1 PBD inh: -5.0%

How did COc1ccc2sc(-c3ccc(N(C)C)cc3)c(C#Cc3cncn3C)c2c1 do in these assays?
JMJD2A Tudor: 22.4µM*; PI5P4K alpha inh: 92.4; HP1b chromo inh: -26.7%; PLK1 PBD inh: -2.9%

How did CCCC1O[C@@H]2CC3C4CCC5=CC(=O)C=C[C@]5(C)C4C(OC(C)=O)C[C@]3(C)[C@]2(C(=O)COC(C)=O)O1 (some centres undefined) do in these assays?
BAZ2B inh: -6.5%; JMJD2A Tudor: 17.8µM*; PI5P4K alpha inh: -5.4; HP1b chromo inh: -17.2%; G9a inh: 7.7%[59 µM]; PLK1 PBD inh: 18.9µM*

What do the screens show for `CCN(c1ccccc1)S(=O)(=O)c1ccc(C(=O)Nc2nnc(-c3ccco3)o2)cc1`?
JMJD2A Tudor: -20.9%; PI5P4K alpha inh: -28.0; HP1b chromo inh: 33.8%; G9a inh: 50.1µM*; PLK1 PBD inh: inconclusive

Results for COc1ccccc1N1CCN(C(=O)c2cc3c(=O)oc4ccccc4c3s2)CC1 ?
BAZ2B inh: 6.8%; JMJD2A Tudor: -17.1%; HP1b chromo inh: 9.5%; G9a inh: 5.8%[59 µM]

How did COc1ccc(-c2ccc(OC)c(C3C4C=CCC(C)C4C(=O)N3Cc3ccccc3)c2)cc1 (centres undefined) do in these assays?
JMJD2A Tudor: -27.6%; HP1b chromo inh: 20.4%

How did CCOc1ccc(NC(=O)CC2C(=O)OCCN2CC)cc1 (centres undefined) do in these assays?
BAZ2B inh: inconclusive; JMJD2A Tudor: -14.6%; HP1b chromo inh: 0.5%; G9a inh: 2.24µM*

How did COc1cccc(/C=N/n2c(-c3cc(C)[nH]n3)n[nH]c2=S)c1 do in these assays?
BAZ2B inh: -33.8%; JMJD2A Tudor: 3.16µM*; PI5P4K alpha inh: -15.9; HP1b chromo inh: inconclusive; G9a inh: 2.51µM*; PLK1 PBD inh: -15.4%

What do the screens show for `CNC(=S)NNC(=O)COc1ccc(C)c(C)c1`?
BAZ2B inh: -5.1%; JMJD2A Tudor: 50.1µM*; PI5P4K alpha inh: 2.5; HP1b chromo inh: 7.8%; G9a inh: 31.6µM*; PLK1 PBD inh: -9.0%

Results for Clc1ccc(C2=CC(c3ccco3)n3ncnc3N2)cc1 (centres undefined) ?
BAZ2B inh: inconclusive; JMJD2A Tudor: inconclusive; PI5P4K alpha inh: -26.3; HP1b chromo inh: 26.6%; G9a inh: 8.91µM*; PLK1 PBD inh: inconclusive

How did CCC(C(=O)NCCCN(CC)CC)n1ncn2c(cc3occc32)c1=O (centres undefined) do in these assays?
BAZ2B inh: 4.2%; JMJD2A Tudor: -12.0%; HP1b chromo inh: 3.2%; G9a inh: inconclusive

What do the screens show for `COc1ccc2ccc(O)c(CN(C)CC(=O)Nc3ccccc3C(F)(F)F)c2c1`?
BAZ2B inh: -12.6%; JMJD2A Tudor: inconclusive; PI5P4K alpha inh: -17.4; HP1b chromo inh: -20.2%; G9a inh: 7.94µM*; PLK1 PBD inh: 10.6µM*

What do the screens show for `COc1ccc(C(=O)N2CCC(C)(C(=O)O)C2)c(OC)c1` (centres undefined)?
PI5P4K alpha inh: -3.1; PLK1 PBD inh: -7.2%

Results for O=C(O)COc1ccc(/C=N/n2c(COc3ccccc3)nc3ccccc3c2=O)cc1 ?
BAZ2B inh: 7.5%; JMJD2A Tudor: -12.8%; PI5P4K alpha inh: 1.3; HP1b chromo inh: 23.2%; G9a inh: inconclusive; PLK1 PBD inh: -8.7%

What do the screens show for `COc1cccc(/C=N/NC(=O)C(=O)N2CCCC2)c1O`?
BAZ2B inh: 15.8µM*; JMJD2A Tudor: 79.4µM*; HP1b chromo inh: 31.3%; G9a inh: inconclusive; PLK1 PBD inh: -4.7%
